PubChem BioAssay AID1259415 (National Center for Advancing Translational Sciences (NCATS), 2018)
Among all 410,000 compounds or so, about 18,000 (4.4%) were called active. About 7% were inconclusive and are not listed. The list comes from a sample in which actives are over-represented; it also holds similar structures and randomly drawn compounds. Unmarked numbers belong to inactive results. Cut-off read from the data, not from the text of the source: active = activity change below about -60%; inconclusive = no clear call, values can overlap the other calls; inactive = above about -39%.
% is set by controls: 0 for no effect and ±100 for the full control effect.

Assay: qHTS Assay for inhibitors of the human cytomegalovirus (HCMV)
Details: HFF cells, HCMV-luciferase reporter, 72 h; at 57.5 µM; hits give low values
From the text: NCGC Assay Overview: Infection with human cytomegalovirus (HCMV) continues to pose significant threats for pregnant women and immunocompromised hosts. HCMV causes serious morbidity and mortality in transplant recipients, and congenital HCMV is the leading infectious cause of mental retardation and deafness in children. In the 1990s, the annual costs associated with the disease burden of congenital CMV were estimated at around $2 billion. A HCMV vaccine is not available yet and HCMV therapies result in intolerable side effects and emergence of drug resistant viruses. […] Towards this goal we have developed and characterized a luciferase HCMV reporter that was initially used in 96 well plates and then optimized to 1536-well plates for utilization in screening of the MLSMR collection, the NGCG diversity collection and the NCGC Pharmaceutical Collection of approved and investigational drugs.
NCGC Assay Protocol Summary:
This is a cell-based assay for HCMV inhibition in HFFs cells. The screening used 2 compound doses and the HCMV-luciferase at MOI of 1 PFU/cell. Cells were treated and infected with HCMV. At 72 h post infection cell lysates were collected and luciferase activity was determined using the Glomax-Multi + Detection System (Promega, Madison, WI). Data were normalized to the controls for basal activity (buffer only) and known HCMV inhibitors Salinmoycin.
1536-well assay protocol for the assay:
(1) Add 3 ul CMV/HFF cell culture. 1000 cells/well in DMEM nirmal media.
(2) Incubate 16 hr at 37C.
(3) Add 23 nl control compound, 10uM of Salinomycin.
(4) Add 23 nl compounds in DMSO solution.
(5) Add 3 ul CMV suspension. Final 1 puf/ul, Virus stock 2000pfu/ul
(6) Incubate 72 hrs at 37C.
(7) Add 4 ul OneGlo Luc Reagent.
(8) Incubate 5 min at room temperature.
Work on `COC(=O)c1c(-c2ccsc2)oc2ccc(-c3cc(OC)c(OC)c(OC)c3)cc12` yielded an activity change, negative = inhibition of 8.37%. Work on `O=C(Nc1ccccc1Cl)N1CCC(CN2CCCC2)CC1` yielded an activity change, negative = inhibition of 37.3%. With `COc1ccc(OCC(=O)Nc2cc(C)c(Cl)cc2OC)c([N+](=O)[O-])c1` the activity change, negative = inhibition was -64.3% (active). For `CC(=O)OC1CCC2(C)C(=CCC3C4CC(=O)N(O)C(=O)C4(C)CCC32)C1` (stereo unspecified), the activity change, negative = inhibition was 17.9%. Molecule `COC(=O)c1ccc(NC(=O)CN(c2ccc(C)cc2)S(=O)(=O)c2c(C)n[nH]c2C)cc1` has an activity change, negative = inhibition of 30%. In the case of `O=C(Cn1c(=O)n(Cc2ccccc2)c(=O)c2sc3ccccc3c21)Nc1ccccc1F`, the activity change, negative = inhibition is reported as 20.5%. Molecule `Cc1cc(NC(=O)Cn2nc(C(F)(F)F)c3c2CCCC3)no1` has an activity change, negative = inhibition of 31%. In the case of `O=C(Nc1cccc(S(=O)(=O)N2CCCCC2)c1)c1ccc2c(c1)OCO2`, the activity change, negative = inhibition is reported as -69% (active). In the case of `O=C1NC(=Nc2ccc(Cl)cc2)SC1Cc1cccc(Cl)c1Cl` (stereo unspecified), the activity change, negative = inhibition is reported as -64.5% (active). `COc1ccc(OC)c(NC(=O)CN2CCCN(Cc3cc(C)ccc3C)S2(=O)=O)c1` showed an activity change, negative = inhibition of 0%. `COc1cc(OC)c(OC)cc1/C=C/c1nc2cc3ccccc3cc2c(=O)n1-c1ccc(F)c(Cl)c1` gave an activity change, negative = inhibition of 11%. For `Cc1ccc(Sc2ccncc2S(N)(=O)=O)cc1`, the activity change, negative = inhibition was 55.9%. Molecule `COc1cccc(C(CC(=O)NCCN2CCOCC2)NS(=O)(=O)c2ccc(C)cc2)c1OC` (stereo unspecified) has an activity change, negative = inhibition of -35.5%. `O=C(CC1Sc2ccccc2NC1=O)NNc1ccc(Cl)c(Cl)c1` (stereo unspecified) showed an activity change, negative = inhibition of -35.8%. In the case of `CCS(=O)(=O)c1ncc(N(Cc2ccc(F)cc2)Cc2ccco2)c(C(=O)Nc2cc(C)ccc2C)n1`, the activity change, negative = inhibition is reported as -29.7%. In the case of `COc1cncc(-c2cnc3sc(NCCc4ccccn4)nn23)c1`, the activity change, negative = inhibition is reported as -64.8% (active). `Cc1ccc(N2CC(C(=O)Nc3cc(Cl)ccc3-n3cncn3)CC2=O)cc1` (stereo unspecified) showed an activity change, negative = inhibition of 4.52%. `Cc1cc2nc(-c3ccc(NC(=O)c4cc5ccccc5o4)cc3)oc2cc1C` gave an activity change, negative = inhibition of 98.1%. With `COCC(C)n1c(C)cc(C(=O)COc2ccc(C)nc2[N+](=O)[O-])c1C` (stereo unspecified) the activity change, negative = inhibition was -71.3% (active). `COc1ccccc1-c1noc(-c2ccc(NCc3ccccc3)c([N+](=O)[O-])c2)n1` showed an activity change, negative = inhibition of 0.104%. With `CN(NC(=O)c1ccccc1F)c1nc(C(F)(F)F)nc2ccccc12` the activity change, negative = inhibition was -62.6% (active). `COc1cc(OC)cc(C2=Cc3ccccc3C(CC(=O)c3ccco3)N2c2ccc(-c3cnc(OC)nc3)cc2)c1` (stereo unspecified) showed an activity change, negative = inhibition of 18.6%. For `CCOC(=O)[C@]12CCC=C1N(Cc1cccc3ccccc13)C(=O)[C@H](CC(=O)NCc1cccc(C(F)(F)F)c1)C2`, the activity change, negative = inhibition was 19.4%. Work on `CCN1CCc2nc3sc(C(=O)Nc4ccccc4OC(F)(F)F)c(N)c3cc2C1` yielded an activity change, negative = inhibition of -25.3%. For `CCOC(=O)c1c(NC(=O)c2ccc(S(=O)(=O)N(CC)CC)cc2)sc2c1CCCCC2`, the activity change, negative = inhibition was 49.3%. Molecule `COc1ccc(-c2nc(CS(=O)(=O)CC(=O)NCc3cccc(Br)c3)c(C)o2)cc1` has an activity change, negative = inhibition of 5.73%. In the case of `Cc1ccc(Nc2cc(C)nc3c(C)ccc([N+](=O)[O-])c23)cc1`, the activity change, negative = inhibition is reported as -65.6% (active). Molecule `COc1ccc(OCC(O)CNC(=O)Nc2ccc(Cl)cc2)cc1` (stereo unspecified) has an activity change, negative = inhibition of -6.88%. With `COC(=O)c1cc(=O)n(-c2c(Cl)cc(C(F)(F)F)cc2Cl)[nH]1` the activity change, negative = inhibition was 31.8%. `COc1ccc(C(CNC(=O)c2cc(S(=O)(=O)Nc3cccc(C)c3)ccc2C)N2CCCC2)cc1` (stereo unspecified) gave an activity change, negative = inhibition of -30.6%. `COc1ccc(NC(=O)C2CCCN(S(=O)(=O)c3c(C)[nH]c(=O)[nH]c3=O)C2)c(OC)c1` (stereo unspecified) gave an activity change, negative = inhibition of 10.4%. In the case of `CCOc1ccc(Nc2oc(/C=C/c3ccc(F)cc3)nc2C#N)cc1`, the activity change, negative = inhibition is reported as 11.4%. `Cn1c(CCc2ccccc2)nnc1SCC(N)=O` showed an activity change, negative = inhibition of 8.58%. `O=C(C1CC1)N1CCc2cc(Br)cc(S(=O)(=O)N3CCN(c4ccccc4F)CC3)c21` gave an activity change, negative = inhibition of 6.64%. For `Cc1ccccc1OCc1nc2c3cnn(-c4ccccc4F)c3ncn2n1`, the activity change, negative = inhibition was 2.88%. `Cc1ccc(S(=O)(=O)NC(C(=O)N2CCOCCOCCOCCOCC2)c2ccccc2)cc1` (stereo unspecified) gave an activity change, negative = inhibition of -14.3%. For `Cc1nnc(N/N=C/c2ccccn2)[nH]c1=O`, the activity change, negative = inhibition was -97.8% (active). `CCOc1ccc(CNC(=O)c2ccc3c(c2)nnn3C2CCCC2)cc1` gave an activity change, negative = inhibition of 27.9%. `CCOC(=O)N1CCc2c(sc3c2c(=O)n(Cc2ccccc2)c(=O)n3CC(=O)Nc2cccc(C)c2)C1` showed an activity change, negative = inhibition of -9.95%. Molecule `Cc1cc(F)ccc1NC1(c2ccccc2)C(=O)c2ccccc2C1=O` has an activity change, negative = inhibition of 6.52%. In the case of `Cc1ccc(S(=O)(=O)N2CCCCC2)cc1NC(=O)[C@@H]1CCCN1C(=O)c1cccs1`, the activity change, negative = inhibition is reported as 0%. With `CC(C)C(OC(=O)c1cccs1)C(=O)NC1CCCCC1` (stereo unspecified) the activity change, negative = inhibition was 55.6%. With `CCCOc1ccc(C2c3c(-c4ccccc4O)n[nH]c3C(=O)N2Cc2cccnc2)cc1` (stereo unspecified) the activity change, negative = inhibition was 8.52%. Molecule `CCC(C)c1ccc2oc(-c3ccc(NC(=O)c4cc5ccccc5o4)cc3)nc2c1` (stereo unspecified) has an activity change, negative = inhibition of -17.9%. For `Cc1ccc(Nc2nc(CSc3nnc(-c4ccncc4)n3-c3ccccc3C)cs2)cc1`, the activity change, negative = inhibition was -86.5% (active). `O=c1[nH]c(-c2ccccc2)cn1C1CCN(Cc2ccc(-c3nc4ccc(F)cc4nc3-c3ccccc3)cc2)CC1` gave an activity change, negative = inhibition of 54.8%. For `COC(=O)c1ccc2nc(-c3ccc(OC)c(OC)c3)c(Cc3ccccc3)n2c1`, the activity change, negative = inhibition was 33.9%. For `Cc1ccc2nc(N3CCN(c4cccc(Cl)c4)CC3)c3nnnn3c2c1`, the activity change, negative = inhibition was -71.6% (active). `Cc1cc(N2CCN(c3ccc(F)cc3)CC2)n2ncnc2n1` gave an activity change, negative = inhibition of -22.6%. In the case of `Cc1nc2ccc(S(=O)(=O)NC(C(=O)NCc3ccccc3Cl)C(C)C)cc2s1` (stereo unspecified), the activity change, negative = inhibition is reported as -12.9%. Work on `Cc1ccc2c(=O)cc(C(=O)Nc3sc4c(c3C(=O)NCc3cccnc3)CCCC4)oc2c1` yielded an activity change, negative = inhibition of -0.307%. Molecule `COc1cc(C(=O)NCC(c2ccc(Cl)cc2)N2CCOCC2)cc(OC)c1OC` (stereo unspecified) has an activity change, negative = inhibition of 3.59%. For `COc1ccc(NC(=O)C2CCC(CNS(=O)(=O)c3csc(C(N)=O)c3)CC2)cc1OC` (stereo unspecified), the activity change, negative = inhibition was -65.3% (active). Work on `CCOC(=O)c1c(-c2ccc(OC)cc2)oc2ccc(OCc3ccc(C(=O)OC)cc3)cc12` yielded an activity change, negative = inhibition of -6.67%. With `Cc1c(NC(=O)CSc2cccc3cccnc23)c(=O)n(-c2ccccc2)n1C` the activity change, negative = inhibition was -83.5% (active). Molecule `CCc1ccc(CNC(=O)c2cc3cc4ccc(OC)cc4nc3o2)cc1` has an activity change, negative = inhibition of -26.2%.
